Screens: PubChem BioAssay, National Center for Advancing Translational Sciences (NCATS)
Shown are actives, neighbours in structure and some others; about 1.3% of the full set was active somewhere.
Vaccinia mCherry: inhibitors of vaccinia virus infection (mCherry reporter signal); Potency, µM (doses to about 36.5 µM), for inactives: at the highest dose activity change, negative = inhibition, usual class: inhibitors; Vaccinia virus mCherry reporter infection, fluorescence; AID 720579; hit rate 0.63% among 310,000; calls by dose curve; tested in A549 cells; further: nearly all actives have a fitted effect of over 35% in size
TbPYK inhibitor: T. brucei pyruvate kinase inhibition | Q57TT1 | TbPYK enzyme, Kinase-Glo Plus ATP luminescence, 45 min | Potency, µM (series often up to 76.8 µM), without a hit: at the top dose activity, negative = inhibition, actives largely listed as inhibitors | hit rate 0.12% among 410,000 | AID 624173; further: nearly all actives have a fitted effect of over 50% in size
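Enzyme and substrate buffer are dispensed first and compound is pin-transferred. ADP at 130 uM final then starts the reaction, which runs 45 min at room temperature. Detection reagent is added for 10 min before luminescence is imaged.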
AMA1-RON2 inh: inhibitors of Plasmodium falciparum AMA1-RON2 interaction; AlphaScreen AMA1-biotinylated RON2 peptide binding; Potency, µM (top dose mostly 58.2 µM), for inactives: at the top dose activity change, negative = inhibition, usual class: inhibitors; hit rate 0.2% among 360,000;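 further: 0% = vehicle wells and -100% = peptide control; nearly all actives have a fitted effect of over 45% in size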
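AMA1 (3D7) with his tag at 25 nM final met compounds first, then biotinylated RON2 peptide at 25 nM; detection used donor plus acceptor beads, 10 µg/mL apiece, read by AlphaScreen after 30 min at room temperature.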
Vaccinia Venus: vaccinia inhibition (Venus reporter); Vaccinia virus Venus reporter expression, fluorescence; Potency, µM (doses to about 36.5 µM), for inactives: at the top dose activity change, negative = inhibition, hits mostly inhibitors; hit rate 0.46% among 330,000; AID 720580; calls by dose curve; tested in A549 cells; further: nearly all actives have a fitted effect of over 30% in size
RE007 growth inh: less growth of the S. pombe RE007 Vpr strain. Potency, µM (doses to about 92.2 µM), for inactives: at the highest dose activity change, negative = less growth, actives largely listed as inhibitors. S. pombe RE007 Vpr strain, BacTiter-Glo ATP luminescence, 24 h. hit rate 0.21% among 360,000; active means well fitted falling curve with a large enough effect; inconclusive means small, poorly fitted or top-dose-only effect; inactive means no such curve, though single readings can be large or run the other way; further: nearly all actives have a fitted effect of over 50% in size
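Fission yeast RE007 carrying one integrated HIV-1 vpr copy, seeded at OD 0.01 in PMG+AL medium with 23 nL pinned compound. Grown 24 h at 30 degrees; viability read by BacTiter-Glo luminescence after 5 min.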
LmPK inh: inhibitors of Leishmania mexicana pyruvate kinase. Q27686. purified LmPK, Kinase-Glo ATP luminescence, 1 h. Potency, µM (doses to about 57.5 µM), without a hit: at the top dose activity change, negative = inhibition, most hits filed as inhibitors. hit rate 0.37% among 290,000
Target sequence (Q27686 whole entry, looked up): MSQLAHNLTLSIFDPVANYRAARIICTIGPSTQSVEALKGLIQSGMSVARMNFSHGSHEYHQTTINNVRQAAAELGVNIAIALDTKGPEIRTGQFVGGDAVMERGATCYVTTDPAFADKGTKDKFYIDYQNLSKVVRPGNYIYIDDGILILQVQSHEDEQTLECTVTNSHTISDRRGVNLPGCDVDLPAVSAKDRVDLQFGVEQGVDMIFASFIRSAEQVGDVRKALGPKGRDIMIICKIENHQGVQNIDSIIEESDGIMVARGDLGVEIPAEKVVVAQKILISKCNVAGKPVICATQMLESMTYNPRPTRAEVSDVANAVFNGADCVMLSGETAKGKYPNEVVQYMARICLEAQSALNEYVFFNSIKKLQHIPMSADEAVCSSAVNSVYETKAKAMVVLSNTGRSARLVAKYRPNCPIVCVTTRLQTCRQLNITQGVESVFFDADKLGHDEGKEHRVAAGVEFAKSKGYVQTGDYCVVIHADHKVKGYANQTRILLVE
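ATP generated from ADP (0.1 mM) and PEP (0.5 mM) by 0.1 nM LmPK over 1 h at room temperature (pH 7.2 imidazole buffer) was detected by coupled luciferase luminescence. Values were normalized to uninhibited and no-enzyme wells.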
* hit, by the source's call; i = inactive; ? = inconclusive; · = no result given; ! = not active in a repeat; [ ] = remark or other dose. Unless noted, the call rests on the fitted dose curve; in most records, active means well fitted curve in the direction sought with a large enough effect; inconclusive means small, poorly fitted or top-dose-only effect, or another doubt; inactive means no such curve, though single readings can be large; an effect the other way counts as inactive or inconclusive. Unless noted, on the % scale 0 is the no-effect control and ±100 the full control effect; potency means the concentration at half of the fitted maximal effect.

SMILES | Vaccinia mCherry | TbPYK inhibitor | AMA1-RON2 inh | Vaccinia Venus | RE007 growth inh | LmPK inh
CCCCn1c(-c2cccnc2)n[nH]c1=S | -12% | ? | 11% | -3% | -4% | -25%
C=CC(=O)Oc1ccc(N2Cc3ccccc3C2=O)cc1 | · | -28% | 0% | · | 7.9µM* | ·
Oc1cc(-c2nc3ccccc3s2)cc2c1OCCN(Cc1cn[nH]c1-c1ccc(Cl)cc1)C2 | -22% | · | · | -10% | · | ·
C#CCOCCOCCOCCNc1nc(N2CCN(C(=O)CCCCCCCCCCNC(=O)[C@@H](CCC(=O)O)n3cc(CCCCCN)nn3)CC2)nc(N2CCN(C(=O)CCCCCCCCCCNC(=O)[C@H](CCCCN)n3cc(C[C@@H](C)CC)nn3)CC2)n1 | i | 0% | ? | ? | 4% | ·
COc1ccc(-n2ccc(-c3sc(NCc4cc(OC)c5c(c4)OCO5)nc3C)n2)cc1 | -16% | · | · | -10% | · | ·
COc1c(Cl)cnn(-c2ccccc2)c1=O | i | -11% | -17% | -12% | 6% | 0%
Cc1cccc(C)c1NC(=O)CSc1nnc(-c2ccco2)c(-c2ccco2)n1 | i | ? | -20% | -10% | 8% | 13%
O=C(Nc1ccc(Nc2ccccc2)cc1)c1cccc(F)c1 | · | 12% | -14% | · | -11% | 0%
CC(=O)OC1C[C@H](O[C@@H]2C(O)C[C@H](O[C@@H]3C(O)C[C@@H](OC4CC[C@]5(C)C(CCC6C5CC(O)[C@@]5(C)C(C7=CC(=O)OC7)CC[C@@]65O)C4)OC3C)OC2C)O[C@H](C)[C@H]1O[C@H]1OC(CO)C(O)C(O)C1O (some centres undefined) | · | 1% | · | · | · | ·
COc1cc(=O)n2c(c1C(=O)N(C)Cc1ccsc1)CCN(Cc1c(C)nn(C)c1Cl)CC2 | -9% | · | · | -2% | · | ·
COc1ccc(-c2cc3nc(-c4ccccc4)cc(N4CCCC(O)C4)n3n2)cc1 (centres undefined) | 13µM* | 6% | 56% | ? | 9% | 1%
CC1OC(CC(=O)O)CC2=C1C(=O)c1c(O)cccc1C2=O (centres undefined) | ? | ? | -17% | ? | 1.6µM* | ·
Brc1ccc(Oc2ccc(Br)cc2Br)c(Br)c1 | i | 2% | 36% | -4% | 0% | ·
O=C(c1ccc([N+](=O)[O-])cc1[N+](=O)[O-])N1CCc2ccccc21 | 2.2µM* | -8% | -5% | ? | -14% | -1%
CC12CC3CC(C)(C1)CC(C(=O)NC1=NCCS1)(C3)C2 | · | -8% | 21% | · | 5.6µM* | 3%
Cc1ccc(C(=O)Nc2nc(C)c(C)s2)o1 | -17% | -24% | -6% | -13% | -29% | 14µM*
CN(C(=O)c1ccc(NC(=O)Cc2ccc(NC(=O)C3CCN(C(=O)CCc4ccccc4)CC3)cc2)cc1)C1CCCC1 | i | 5% | -8% | -9% | 8% | ·
CC(O)(COc1ccccc1)c1ccc2c(c1)CN(Cc1cccn1-c1ccccn1)CCO2 (centres undefined) | -13% | · | · | -1% | · | ·
CN(C)c1ccc(CN(CC2CCCO2)C(=O)c2cc3ccccc3o2)cc1 (centres undefined) | i | -4% | 16µM* | -9% | -5% | ·
O=C(CCN1CCOCC1)c1ccc2c(c1)OCCO2 | · | 6% | 1% | -28% | 13µM* | 0%
Cc1nc(N)nc(N)c1/C=C/C(C)(C)c1ccc(Cl)cc1 | ? | 4% | -11% | 3.5µM* | -10% | 1%
COCC(=O)Nc1cc(C(=O)N2CC3(C)CC2CC(C)(C)C3)c2c(c1)nc(-c1ccncc1)n2C (centres undefined) | -13% | · | · | -6% | · | ·
COc1ccc(C(C#N)=C2C=CC(=NO)C(C)=C2Cl)cc1 | -17% | -4% | 3.2µM* | -3% | 3% | ·
O=[N+]([O-])c1cc(Cl)cc(/C=N\Nc2ccccn2)c1O | 2.2µM* | ? | 44% | ? | -27% | -4%
OC1=C(O)c2nc3cc(C(F)(F)F)ccc3nc21 | -16% | 4% | 28µM* | 13% | -17% | -24%
SMILES | Vaccinia mCherry | TbPYK inhibitor | AMA1-RON2 inh | Vaccinia Venus | RE007 growth inh | LmPK inh
O=C(Cc1cccs1)N(Cc1cccs1)C1(C(=O)NC2CCCC2)CCCCC1 | · | 6% | -3% | · | -17% | 1%
CCc1cc(OC)c(CC(C)N)cc1OC (centres undefined) | · | -6%[157 µM] | · | · | · | ·
C=C(CN(C)C)C(=O)c1cc(C)ccc1C | ? | ? | 4% | 7.1µM* | 9% | ·
O=C(c1ccco1)N1CCN(C(=O)c2ccco2)C1=S | i | -17% | 2% | ? | -9% | ·
O=S(=O)(c1ccccc1)N(CC(F)(F)F)c1ccc(C(O)(C(F)(F)F)C(F)(F)F)cc1 | ? | 2% | 11% | 11µM*! | 4% | ·
CC(C)NC(=O)CN1CCN(C(=O)CCl)CC1 | 13µM* | 1% | 11% | 10µM* | 16% | -3%
C=CCC[C@@H](Cc1ccc(F)cc1)C(=O)OC[C@@H](Cc1c[nH]c2ccccc12)NC(=O)[C@H](CC=C)CC(=O)N(CCO)Cc1ccccc1 | ? | -10% | -11% | 14µM* | -6% | ·
c1ccc(Sc2ccccn2)cc1 | -6%[7.34 µM] | -2% | -8% | -7%[7.34 µM] | -24% | ·
CCCCn1c(-c2ccc([N+](=O)[O-])cc2)n[nH]c1=S | · | 1.1µM* | -4% | -10% | 10% | ?
Cc1cc(C)n2nc(-c3ccc(F)cc3)nc2n1 | · | -8% | 8% | -9% | -11% | ?
Cc1ccc(NC(=O)CSc2nnc(-c3ccco3)c(-c3ccco3)n2)cc1 | ? | ? | -15% | ? | -2% | 4%
CCN1/C(=C(\O)c2ccccc2)C(=O)c2ccccc2S1(=O)=O | -25% | 3% | ? | ? | 40µM* | -3%
O=Nc1c(-c2ccccc2)n(O)[n+]([O-])c1-c1ccccc1 | ? | -16% | -26% | 11µM* | -23% | ·
CNc1cc[n+](C)c2ccccc12 | 32% | · | · | -9% | · | ·
COc1ccc2[nH]c3c(N4CCc5ccccc5C4)ncnc3c2c1 | ? | 2% | -25% | 14µM* | 29% | 3%
OC1(c2cccc(C(F)(F)F)c2)CCN(c2ncnc3c2[nH]c2ccc(F)cc23)CC1 | · | 6% | -4% | 11µM* | 17% | 9%
CN(C)c1ccc(CC(=O)N2CCCC(c3cc(C(=O)Nc4ccc(C(C)(C)C)cc4)no3)C2)cc1 (centres undefined) | -15% | -12% | 13µM* | ? | 0% | ·
Cc1ccc(C)c(Cn2nnc3c(=O)[nH]c(C(=O)NCc4ccco4)nc32)c1 | -7% | 1% | 62% | -10% | 12% | 0%
CCN(CC)c1ccc(NC(=O)COC(=O)CSc2ccc(Br)cc2C)cc1 | -5% | -10% | 10µM* | -12% | 0% | -1%
